The structures appear in SMILES notation. Hit rate of the full screen: of about 400,000 compounds, about 2,100 (0.53%) were called active. Roughly 14% stayed inconclusive and do not appear here. How the calls were made is not given here. The list comes from a sample in which actives are over-represented; it also holds similar structures and randomly drawn compounds.

This assay deals with Ataxin-2 (Homo sapiens) (UniProt Q99700). Briefly: qHTS for Inhibitors of ATXN expression. The assay is classed as functional. A general note: In qHTS, concentration-response curves come from the screen itself.
Sequence of Ataxin-2 (Homo sapiens) (Q99700 whole entry): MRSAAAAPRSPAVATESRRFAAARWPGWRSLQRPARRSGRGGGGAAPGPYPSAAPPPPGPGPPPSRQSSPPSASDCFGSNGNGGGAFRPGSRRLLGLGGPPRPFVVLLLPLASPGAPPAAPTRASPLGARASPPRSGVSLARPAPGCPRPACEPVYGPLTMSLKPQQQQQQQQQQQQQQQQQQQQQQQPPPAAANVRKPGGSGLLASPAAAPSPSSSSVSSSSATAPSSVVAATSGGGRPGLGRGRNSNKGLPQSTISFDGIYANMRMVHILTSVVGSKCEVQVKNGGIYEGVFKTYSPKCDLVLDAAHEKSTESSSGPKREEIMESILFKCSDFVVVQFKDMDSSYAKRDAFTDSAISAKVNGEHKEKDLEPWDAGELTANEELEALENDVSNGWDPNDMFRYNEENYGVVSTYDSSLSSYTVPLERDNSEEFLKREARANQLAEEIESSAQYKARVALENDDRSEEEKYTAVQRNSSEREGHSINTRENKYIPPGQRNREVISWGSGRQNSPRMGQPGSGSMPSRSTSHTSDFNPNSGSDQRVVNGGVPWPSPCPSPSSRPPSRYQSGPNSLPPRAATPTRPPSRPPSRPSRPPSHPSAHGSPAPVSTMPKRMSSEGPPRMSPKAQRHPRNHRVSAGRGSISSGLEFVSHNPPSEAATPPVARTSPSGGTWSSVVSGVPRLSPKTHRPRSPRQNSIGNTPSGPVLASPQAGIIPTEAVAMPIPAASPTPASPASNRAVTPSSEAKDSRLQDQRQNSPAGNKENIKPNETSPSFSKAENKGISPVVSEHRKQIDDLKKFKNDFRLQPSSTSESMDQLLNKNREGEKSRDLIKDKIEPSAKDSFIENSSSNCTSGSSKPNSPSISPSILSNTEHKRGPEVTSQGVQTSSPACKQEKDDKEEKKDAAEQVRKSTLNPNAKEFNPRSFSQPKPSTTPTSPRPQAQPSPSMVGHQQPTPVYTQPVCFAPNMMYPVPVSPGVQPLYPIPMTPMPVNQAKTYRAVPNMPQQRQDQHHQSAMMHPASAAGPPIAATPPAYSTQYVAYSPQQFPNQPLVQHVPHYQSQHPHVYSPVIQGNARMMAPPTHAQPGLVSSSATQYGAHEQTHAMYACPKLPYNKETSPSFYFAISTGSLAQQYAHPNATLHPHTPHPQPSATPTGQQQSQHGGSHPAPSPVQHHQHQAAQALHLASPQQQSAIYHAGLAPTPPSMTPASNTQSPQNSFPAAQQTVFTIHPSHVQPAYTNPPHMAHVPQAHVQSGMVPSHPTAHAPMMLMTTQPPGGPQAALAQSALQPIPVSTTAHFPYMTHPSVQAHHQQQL
For the compound `CCOC(=O)c1c(O)cc(C)nc1O`, the Potency entry is “inactive”.

As for `CCn1c(SC(C)C(=O)Nc2nnc(C)s2)nnc1-c1ccco1` (stereo unspecified), the Potency result is “inactive”.

As to `Cc1cccc(-n2cnc(C(=O)N3CCN(C)CC3)c2)n1`, the Potency entry is “inactive”.

For the compound `S=C1SCN(Cc2cccnc2)CN1Cc1cccnc1`, the Potency was 13.4 µM (active).

With `CCCN(CC(=O)Nc1ccc(F)c(F)c1F)C(=O)CN1C(=O)NC2(CCCCC2)C1=O`, the Potency result was “inactive”.

On to `COc1ccccc1CC(=O)NC(=O)c1ccccc1O`, for which the Potency result was “inactive”.

Consider `Cc1cc(N2CCOCC2)n2ncc(-c3ccccc3Cl)c2n1`, for which the Potency result was “inactive”.

As to `N=C(NOC(=O)c1ccccc1)C(Cc1ccccc1)C(=O)NOC(=O)c1ccccc1` (stereo unspecified), the Potency is 39.8 µM (active).

Take `COc1ccc(-n2c(=O)/c(=C\c3cccs3)s/c2=C(/C#N)C(=O)N2CCN(C)CC2)cc1`: the Potency result was “inactive”.

On to `O=C(OCC(=O)N1CCC(Cc2ccccc2)CC1)c1ccccc1F`, for which the Potency result is “inactive”.

For `O=C(OCCN1C(=O)c2cccc3c(N4CCOCC4)ccc(c23)C1=O)c1ccccc1Cl`, the Potency result was “inactive”.

Consider `COc1ccc(F)cc1S(=O)(=O)Nc1cccc(-c2ccc(N3CCCCCC3)nn2)c1`, for which the Potency was 39.8 µM (active).

In the case of `COc1ccc(OC)c(NC(=O)COC(=O)c2ccc(OC)c(S(=O)(=O)N3CCOCC3)c2)c1`, the Potency entry is “inactive”.

With `CNC(=O)c1sc(N2N=C3/C(=C/c4ccccc4)CCCC3C2c2ccccc2)nc1C` (stereo unspecified), the Potency result is “inactive”.

For the compound `O=C1OCCN1C(=O)[C@H]1[C@H](c2ccccc2)C(c2ccc(F)cc2)=NN1c1ccccc1`, the Potency entry is “inactive”.

For the compound `COc1cc(S(=O)(=O)Nc2ccc3c(c2)C(=O)N(C)C3=O)ccc1NC(C)=O`, the Potency result was “inactive”.

As to `C=CCC1=C/C(=C\c2c(N)n3nc(CC(=O)N4CCCC4)sc3nc2=O)C=C(OC)C1=O`, the Potency entry is “inactive”.

For `Nc1cccc(Oc2c(F)c(F)c(Oc3cccc(N)c3)c(F)c2F)c1`, the Potency entry is “inactive”.

For the compound `COc1cc(/C=C/C(=O)O)ccc1OS(=O)(=O)c1cc(C)ccc1C`, the Potency result is “inactive”.

For `O=C1c2sccc2-c2cccc3cccc1c23`, the Potency result was “inactive”.

For the compound `Cc1cccc(C2=NN(c3ccccc3)[C@H](CO)[C@H]2c2ccc(F)cc2)c1`, the Potency entry was “inactive”.

For `Cc1ccc2nc(O)c(C3C(C#N)=C(N)Oc4c3ccc3cccnc43)cc2c1` (stereo unspecified), the Potency was 22.4 µM (active).

`C=CCC[C@H](Cc1ccc(F)cc1)C(=O)OC[C@@H](NC(=O)[C@@H](CC=C)CC(=O)N[C@@H](CO)Cc1ccccc1)C(C)(C)C`: the Potency was 39.8 µM (active).

`Cc1ccc(S(=O)(=O)N(C)c2ccc(OC(=O)c3cccs3)cc2)cc1C`: the Potency result was “inactive”.

`Nc1ccc(OC(=O)Nc2ccc(O)cc2)cc1`: the Potency result is “inactive”.

For `CCN(CC)S(=O)(=O)c1ccc(NC(=O)c2ccc3c(=O)n4c(nc3c2)CCCCC4)cc1`, the Potency was 11.2 µM (active).

Consider `COc1ccccc1CNCC(O)Cn1c2ccccc2c2ccccc21` (stereo unspecified), for which the Potency is 22.4 µM (active).

Consider `O=C(CCl)Nc1cccc(S(=O)(=O)NC2=NCCCCC2)c1`, for which the Potency was 11.2 µM (active).

Consider `CCCc1nc2ccc(C)cn2c1Cc1ccccc1`, for which the Potency was 22.4 µM (active).

Take `CCN1/C(=C/c2ccc3cc(C)ccc3[n+]2CC)Sc2cc(C)ccc21`: the Potency was 10.6 µM (active).

On to `O=C(O)c1cc(Sc2ccc(Br)cc2)nc2ccccc12`, for which the Potency result is “inactive”.

`O=[N+]([O-])c1ccc(C2NS(=O)(=O)N=C3CCCCCN32)cc1` (stereo unspecified): the Potency result is “inactive”.

For the compound `CNC(=O)c1cc(NC(=O)CCn2nc(-c3ccccc3)c3ccccc3c2=O)ccc1OC`, the Potency entry is “inactive”.

Turning to `CSc1nnc(N2C(=O)C(O)=C(C(=O)c3ccco3)C2c2ccc(F)cc2)s1` (stereo unspecified), the Potency entry is “inactive”.

Consider `CCCCCCSc1ccc(-c2nc3cnccn3c2NC2CCCCC2)cc1`, for which the Potency entry is “inactive”.

Regarding `CCOC(=O)c1cnc2nc(N3CCOCC3)nn2c1N`, the Potency result is “inactive”.

Consider `CN(C)c1ncc(C2=C(Cl)C(=O)C(N3CCCC3)=C(Cl)C2=O)s1`, for which the Potency was 25.1 µM (active).

Regarding `CSCCC(NC(=O)COc1ccccc1)C(=O)N1CCCCCC1` (stereo unspecified), the Potency entry is “inactive”.

Regarding `Cc1cc(C)c(C)c(S(=O)(=O)NCc2ccc(C(=O)N3CCN(C)CC3)cc2)c1C`, the Potency result is “inactive”.

For the compound `Cc1ccc2nc3c(cc(C(=O)NCC4CCCO4)c(=N)n3CC3CCCO3)c(=O)n2c1` (stereo unspecified), the Potency entry is “inactive”.

Take `COc1ccc(C(=O)/C=C/C(=O)N(Cc2ccccc2OC)C(C(=O)NC2CCCCC2)c2ccncc2)c(O)c1` (stereo unspecified): the Potency is 26.7 µM (active).

For the compound `COc1ccc(OC)c(C(=O)NC2CCCc3c2cnn3-c2cc(C)cc(C)c2)c1` (stereo unspecified), the Potency entry was “inactive”.

As for `CC1CSc2n1c(-c1ccccc1)c[n+]2-c1cccc(C(F)(F)F)c1` (stereo unspecified), the Potency result was “inactive”.

Take `O=C(O)c1ccc(CN2C(=O)c3cccc4c([N+](=O)[O-])ccc(c34)C2=O)cc1`: the Potency entry is “inactive”.

Regarding `CCC1CCCCN1CCCNC(=O)c1[nH]c2ccccc2c1Sc1ccc(Cl)cc1` (stereo unspecified), the Potency is 39.8 µM (active).

Regarding `COc1ccc(-c2cc(-c3nnc(COC(=O)c4ccncc4)o3)c3ccccc3n2)cc1OC`, the Potency result is “inactive”.

In the case of `CCOc1ccc(C(=O)C(CN2CCOCC2)c2ccccc2)cc1` (stereo unspecified), the Potency is 35.5 µM (active).

Consider `Cc1ccc(SCc2c(C(=O)N/N=C/c3ccoc3)nnn2-c2nonc2N)cc1`, for which the Potency entry was “inactive”.

`Cc1ccc(CNC(=O)C2CCN(c3nnc(N4CCCC4=O)s3)CC2)cc1`: the Potency entry is “inactive”.

Turning to `CCN(CC)C(=O)C1=C(C)N(Cc2ccc(C(C)(C)C)cc2)C(=O)C(CC(=O)NCCCCc2ccccc2)C1` (stereo unspecified), the Potency was 35.5 µM (active).

With `Cc1nc(N2CCN(c3ccccc3F)CC2)nc(O)c1C`, the Potency entry is “inactive”.

As for `COc1ccc(NC(=O)CSc2nc3ccc(Nc4nc(N5CCOCC5)nc(N5CCOCC5)n4)cc3s2)cc1`, the Potency was 15.8 µM (active).

Take `Cc1ccccc1CN1CCN(Cc2cc3ccccc3o2)CC1CCO` (stereo unspecified): the Potency is 8.44 µM (active).

For `CCc1nc2sc(C(C)=O)c(N)c2c2c1CCCC2`, the Potency entry was “inactive”.

Turning to `C#CCOc1ccc(C2C3=C(CC(C)(C)CC3=O)N(CC(=O)O)C3=C2C(=O)CC(C)(C)C3)cc1`, the Potency result is “inactive”.

On to `O=C(c1ccccc1)c1ccc2nc(-c3ccco3)c(-c3ccco3)nc2c1`, for which the Potency entry is “inactive”.

For the compound `COc1cc(OC)c(OC)cc1/C=C1\Oc2cc(OCC(=O)N3Cc4ccccc4C[C@H]3C(=O)O)ccc2C1=O`, the Potency entry was “inactive”.

Regarding `COc1ccccc1CC(NC(C)=O)C(=O)NC1CCN(C(=O)NCc2ccccc2)CC1` (stereo unspecified), the Potency entry is “inactive”.

For `COc1ccccc1N1CCN(C2CCCN(C(=O)c3csc(C)n3)C2)CC1` (stereo unspecified), the Potency result is “inactive”.

For the compound `O=C(CSc1nnc(O)n1CCc1ccccc1)NC1CCCC1`, the Potency result was “inactive”.

With `Nc1ccc(-c2cc3ccccc3oc2=O)cc1`, the Potency result is “inactive”.

As for `Cc1cccc(C2=NN(c3ccccc3)[C@H](CO)[C@H]2c2ccc(Cl)cc2)c1`, the Potency result is “inactive”.

With `O=C(CCCCCn1c(=S)[nH]c2ccc(N3CCOCC3)cc2c1=O)NCc1cccc(Cl)c1`, the Potency entry was “inactive”.

As for `CCOc1ccc(NC(=O)COC(=O)CNC(=O)c2ccc(-c3ccccc3)cc2)cc1`, the Potency entry was “inactive”.

`CN1CCN(C(=O)CN(C2CCCCC2)S(=O)(=O)c2ccccc2)CC1`: the Potency result was “inactive”.

As for `COc1ccc(C(=O)c2sc(Nc3ccccc3)nc2N)cc1OC`, the Potency result was “inactive”.

With `CCn1cc(Cl)c(C(=O)Nc2cc(C(=O)OC)cc(C(=O)OC)c2)n1`, the Potency result was “inactive”.

As for `CCCCNc1c(N)n(CC(C)C)c(=O)[nH]c1=O`, the Potency entry was “inactive”.

Take `COc1ccc(OCC(O)Cn2c(=N)n(Cc3ccccc3)c3ccccc32)cc1` (stereo unspecified): the Potency is 35.5 µM (active).

Regarding `O=C(CCl)Nc1cccc2ncccc12`, the Potency was 31.6 µM (active).

As for `Cc1sc2nc(-c3ccccn3)nc(O)c2c1-c1ccccc1`, the Potency entry is “inactive”.

Turning to `CCOc1ccc(/C=N/NC(=O)Cc2cccs2)cc1`, the Potency result was “inactive”.

On to `COCC/N=C1/Sc2nc3ccc(C)cc3cc2CN1Cc1cccs1`, for which the Potency entry is “inactive”.

`Cc1nc2ccc(S(=O)(=O)Nc3ccc(-c4nc5cccnc5s4)cc3)cc2s1`: the Potency result was “inactive”.

Regarding `CCC/C=C/c1ccc(CN2C(CC(C)C)C(=O)N(Cc3cn(CCC4OCCCO4)nn3)CCS2(=O)=O)cc1` (stereo unspecified), the Potency was 39.8 µM (active).

For the compound `O=S(=O)(Oc1ccc(Cl)cc1)c1cccc2cccnc12`, the Potency entry was “inactive”.

For `Nc1ccc2c(c1)nc(O)c1cc(N)ccc12`, the Potency entry was “inactive”.

As to `Cc1nn(CC(=O)N2CCN(c3ccc(Cl)cc3)CC2)c(=O)c2cccn12`, the Potency entry was “inactive”.

As for `CN(C)c1ccc(-c2ccc3c(=O)c4ccccc4n(C)c3c2)cn1`, the Potency entry is “inactive”.

In the case of `O=C(CCCCCn1c(=S)[nH]c2ccc(N3CCOCC3)cc2c1=O)NCc1ccc2c(c1)OCO2`, the Potency result was “inactive”.

In the case of `CC1CCN(CCN=C(S)Nc2ccc(Cl)cc2)CC1`, the Potency entry is “inactive”.

In the case of `COCCCn1c(C(=O)N2CC(C)OC(C)C2)cc2c(=O)n3ccccc3nc21` (stereo unspecified), the Potency entry is “inactive”.

Regarding `O=C1OCCN1C(=O)[C@H]1[C@H](c2ccc(Cl)cc2)C(c2ccccc2)=NN1c1ccccc1`, the Potency entry was “inactive”.

In the case of `Cc1cc(C(=O)N2CCN(C(=O)c3ccco3)CC2)ccc1[N+](=O)[O-]`, the Potency entry is “inactive”.

Consider `CC1CCc2cc(F)ccc2N1C(=O)CSc1n[nH]c2c3cc(F)ccc3nc-2n1` (stereo unspecified), for which the Potency was 22.4 µM (active).

As for `O=[N+]([O-])c1cc(S(=O)(=O)N2CCCCCC2)ccc1F`, the Potency is 35.5 µM (active).

Turning to `CN(CCC#N)C(=O)COC(=O)c1ccccc1C(=O)c1ccc(Cl)c([N+](=O)[O-])c1`, the Potency is 29.9 µM (active).

In the case of `O=C(CCl)Nc1ccc(Oc2cnc3ccccc3n2)cc1`, the Potency is 20 µM (active).

Turning to `NC(=S)NN=Cc1nccc2c(C(F)(F)C(F)(F)C(F)(F)F)cccc12`, the Potency was 1 µM (active).

With `Cc1cc(NC(=O)CSc2cn(C)c3ccccc23)no1`, the Potency result was “inactive”.

With `O=[N+]([O-])c1cc(-c2ncccn2)c([N+](=O)[O-])s1`, the Potency was 25.1 µM (active).

Turning to `COc1cc(O)c(C(=O)/C=C/c2ccccc2)c(OC)c1`, the Potency is 35.5 µM (active).

For the compound `N#Cc1ccc(CN2CCN(C(=O)c3cc(Cl)c4c(c3)OCCO4)CC2)cc1`, the Potency result is “inactive”.

In the case of `c1cnn2c(-c3ccc4c(c3)CCO4)cnc2c1`, the Potency entry is “inactive”.

In the case of `CN1c2ccccc2C(C)(C)C12C=Nc1c(cc(N3CCOCC3)c3ccccc13)O2` (stereo unspecified), the Potency result was “inactive”.

Take `Cn1c2ccccc2c2nnc(N/N=C/c3ccc(O)cc3)nc21`: the Potency result is “inactive”.

Source of the values: ChEMBL document CHEMBL1201862, “PubChem BioAssay data set” (2004).
